# Only some compounds are listed: those with a hit (about 19% of all), similar ones and a draw of the others.
# HT1080 IDH1KD tx: HT-1080 IDH1 knockdown cell toxicity (counter line) | Potency, µM (top dose mostly 46.1 µM), hits mostly cytotoxic | HT-1080 IDH1 knockdown viability, ATP luminescence, 48 h | 2% of 360,000 active
#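 Viability of IDH1-knockdown HT-1080 fibrosarcoma cells was assessed by CellTiter-Glo after 48 h at 37 °C with titrated compound; concentration-effect curves were classified by fit quality and response size.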
# TDP1 cell CPT: DT40-hTDP1 cell growth loss with CPT; Potency, µM (highest dose often 46.2 µM), actives largely listed as inhibitors; 12% of 420,000 active; AID 686979; chicken DT40 Tdp1-/-;hTDP1 cells + 20 nM CPT, ATP luminescence, 48 h; note: nearly all actives have a fitted effect of over 55% in size
#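 Cell growth measured by CellTiter-Glo luminescence after a minimum 48 h, 37 C compound exposure with 20 nM CPT in Tdp1-knockout DT40 cells stably expressing hTDP1, seeded 400/well; qHTS titration format.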
# TDP1 cell noCPT: qHTS for Inhibitors of human tyrosyl-DNA phosphodiesterase 1 (TDP1): qHTS in cells in absence of CPT; DT40 Tdp1-/- hTDP1 cells, no CPT, ATP luminescence, 48 h; AID 686978, 2013; Potency, µM (titrated, usually from 46.2 µM), usual class: inhibitors; 15% of 420,000 active; note: nearly all actives have a fitted effect of over 55% in size
#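 Compound effects on proliferation are scored in DT40 Tdp1-/-;hTDP1 cells in the absence of CPT. ATP levels (CellTiter-Glo luminescence) are recorded after a ≥48 hr, 37 °C incubation.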
# HT1080-NT tox: kills 2HG-producing HT-1080-NT fibrosarcoma cells | Potency, µM (highest dose often 46.1 µM), actives largely listed as cytotoxic | AID 686970 | 1.6% of 360,000 active | HT-1080-NT fibrosarcoma viability, CellTiter-Glo ATP luminescence, 48 h;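 note: NT is the 2HG producing partner of a matched IDH1 knockdown line; nearly all actives have a fitted effect of over 55% in size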
#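 Luminescent CellTiter-Glo readout after 48 hours of compound exposure at 37 degrees C defined viability of HT-1080-NT cells. Activity was normalized to DMSO wells and cell-free media wells; concentration-response curves were fitted and assigned curve classes.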
# IL-1B inflam inh: blocks inflammasome-driven IL-1 beta release. 4.7% of 360,000 active. activity change, % at 57.5 µM. THP-1 LPS/ATP IL-1B secretion, AlphaLISA, 16 h; stronger effect = lower value; in the data active = activity change below about -50%; inconclusive = mostly about -30% to -49%
#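 Secreted IL-1B measured by AlphaLISA bead assay after 16 h compound exposure of THP-1 cells; compounds (final up to 57.5 uM) added 1 h before LPS (250 ng/mL) and ATP (1.25 mM) stimulation; lower signal means less secretion.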
# A number is an active result; – = inactive; ? = inconclusive; · = no result shown; [ ] = another dose, or the depositor's remark. Unless noted, calls come from the whole dose curve; as a rule, active = well fitted curve in the direction sought with a large enough effect; inconclusive = small, poorly fitted or top-dose-only effect, or another doubt; inactive = no such curve, though single readings can be large; an effect the other way counts as inactive or inconclusive.
SMILES,HT1080 IDH1KD tx,TDP1 cell CPT,TDP1 cell noCPT,HT1080-NT tox,IL-1B inflam inh
CCCCOC(=O)c1nc[nH]c1C(=O)OCCCC,–,–,–,–,–
O=C(c1ccc(S(=O)(=O)c2cccc(Cl)c2)c([N+](=O)[O-])c1)N1CCN(Cc2ccccc2)CC1,?,3.66µM,5.8µM,8.2µM,-98.9
O=C(C[C@H]1C(=O)N(c2ccc(Br)cc2)C[C@@H]1Cc1ccccc1)Nc1ccccc1,–,?,?,–,–
O=C(OC(c1ccc(NS(=O)(=O)c2ccccc2)cc1)(C(F)(F)F)C(F)(F)F)c1ccccc1,?,?,?,?,–
C#CCN[C@@H]1CCc2ccccc21,·,–,–,·,·
CCc1cc(=O)oc2c3c(c(Cl)cc12)OCN(Cc1cccc(OC)c1)C3,·,–,–,·,·
Fc1cccc(Cl)c1Cn1nnc2c(-n3ccnc3)ncnc21,–,–,?,–,–
Cc1cc(C(=O)CN2CCN(CC(=O)Nc3cccc(F)c3)CC2)c(C)n1C1CC1,–,–,–,–,–
CCOc1ccc(OCCC(=O)N(CC(C)C)c2c(N)n(Cc3ccccc3)c(=O)[nH]c2=O)cc1,–,–,–,–,–
Cc1ccc(C(=O)CCNc2cccc(Br)c2)o1,–,21µM,18µM,–,–
CCSc1ncc(Cl)c(C(=O)Nc2ccc(S(=O)(=O)N3CCCCC3)cc2)n1,·,20.6µM,11.6µM,·,·
Fc1ccc(-n2ncc3c(N4CCCCCC4)ncnc32)cc1,·,12µM,?,·,·
CCCCNC(=O)C1C(c2ccccc2)=Nc2ccccc2N1C(=O)c1ccc(C)cc1 (centres undefined),?,13µM,?,?,–
O=Cc1ccc(/C=C2\C=Cc3ccccc32)cc1,·,5.6µM,6.3µM,·,·
CCn1c2ccccc2c2cc(CN3CCN(Cc4cc(OC)ccc4O)CC3)ccc21,?,26µM,?,?,-84
CCOc1ccc(N(CC(=O)Nc2ccccc2OC)S(C)(=O)=O)cc1,?,?,?,–,–
C=C(C)CN=C1NN=C(c2cc(C)n(-c3ccc(C)cc3)c2C)CS1,–,14.6µM,11.6µM,–,–
Cc1ccc(NS(=O)(=O)c2ccc3c(c2)NC(=O)C(C)C(=O)N3)cc1C (centres undefined),–,?,18µM,–,–
COc1ccc(-n2c(=O)c3ccccc3n(Cc3ccc(F)cc3Cl)c2=O)cc1OC,·,–,–,·,·
c1cncc(-c2cncnc2NC2CCNCC2)c1,·,16µM,–,·,·
COc1ccc(CNC(=O)C2CCN(S(=O)(=O)N3CCC4(CC3)OCCO4)CC2)c(OC)c1,16µM,?,–,?,–
NC(=O)c1nsc(C(=O)N(c2ccc3c(c2)OCCO3)C(C(=O)NCC2CCCO2)c2ccc(F)cc2)c1N (centres undefined),–,15µM,18µM,–,–
CCN(CC)CC(C)(C)C(=O)/C=C/c1ccc(/C=C/C(=O)C(C)(C)CN(CC)CC)cc1,1.6µM,0.52µM,0.41µM,5.8µM,–
CNC(=O)c1c(NC(=O)CS(=O)(=O)c2ccccc2)sc(C)c1C,–,–,–,–,–
O=C(CS(=O)c1ccc(C(F)(F)F)cc1[N+](=O)[O-])Oc1ccc(Cl)cc1 (centres undefined),?,9.2µM,11.6µM,?,-97.5
SMILES,HT1080 IDH1KD tx,TDP1 cell CPT,TDP1 cell noCPT,HT1080-NT tox,IL-1B inflam inh
CCOC(=O)c1sc(NC(=O)CSc2nc3c(c(=O)n2-c2ccc(C)cc2)SCC3)c(C(=O)OCC)c1C,–,–,–,–,–
COC(=O)COc1ccc(C2Nc3c(Cl)ccc(C(=O)O)c3C3C=CCC32)cc1 (centres undefined),–,–,–,–,–
CC(C)CC(=O)Nc1ccc(C(=O)COC(=O)C2CCC2)cc1,–,–,–,–,–
COc1ccc(C(C)=O)cc1CSc1nnc(-c2ccc(Cl)cc2)n1-c1ccccc1,?,13µM,13µM,?,–
CCCSc1ccc([C@@H]2[C@@H]3C(=O)N(CC)C(=O)[C@@H]3[C@]3(C(=O)OC)CCCCN23)cc1OC,–,16µM,23µM,–,–
CCN(Cc1ccccc1)C(=O)CN1C(=O)COc2ccc(S(=O)(=O)N3CCCCCC3)cc21,–,21µM,23µM,–,–
C/C(=C\c1ccccc1)C(=O)c1c(C)cc(C)[nH]c1=O,–,–,–,–,–
COc1ccc(CN2C(=O)CNC2=S)cc1,–,–,–,–,–
CC(=O)c1cccc(NC(=O)C2Cc3c(-c4ccc5c(c4)OCO5)ccnc3O2)c1 (centres undefined),–,13µM,12µM,–,–
Cn1cc([C@]2(O)C(=O)Nc3ccc(OC(F)(F)F)cc32)c2ccccc21,?,?,?,?,–
COc1cc(/C(C)=N/NC(=O)c2nnn(-c3nonc3N)c2-c2cccs2)ccc1O,–,?,?,–,–
CCC(=O)Oc1ccc2c(C)cc(=O)oc2c1C,–,?,6.51µM,–,–
CCN(CCCNC(=O)COc1cc(=O)n(CC)c2ccccc12)c1ccccc1,–,23.1µM,?,–,–
CCN1C(=O)[C@H]2[C@@H](c3ccc(-c4ccccc4)cc3)N3CCC[C@@]3(C(=O)OC)[C@H]2C1=O,–,?,18µM,–,–
CCC(C)(C)n1nnnc1C(c1cc2cc(C)cc(C)c2[nH]c1=O)N1CCCC1 (centres undefined),–,?,?,–,-51
N#CC(=C1C=CC(=NO)C(Cl)=C1)c1ccc(Cl)cc1,?,4.6µM,3.7µM,–,-54
C=C1CC(COc2ccc3c(C)c(Cl)c(=O)oc3c2)(c2ccccc2)OC1=O (centres undefined),6.5µM,1.6µM,1.6µM,16µM,-100
Clc1ccc(-c2cn(-c3nc4ccccc4s3)nn2)cc1,–,–,–,–,–
CCN(CC)c1ccc(/C=C/c2cc(Cl)nc3ccccc23)cc1,·,?,16µM,·,·
O=C(NCc1ccccc1Cl)c1ccc(S(=O)(=O)N2CCCC2)cc1,–,–,–,–,–
CCCS(=O)(=O)NCc1c(C)ncc2c1CCN(C(=O)c1ccc3[nH]c4c(c3c1)CCCC4)C2,·,–[9.04 µM],?,·,·
O=c1c(-c2cccs2)nc2cnc(N3CCNCC3)nc2n1Cc1cccs1,·,7.31µM,13µM,·,·
COc1ccc(Cl)cc1N(C)C(=O)Cn1cnc2sc(C)c(S(=O)(=O)N3CCN(c4ncccn4)CC3)c2c1=O,·,–,?,·,·
Cc1ccc(S(=O)(=O)N2CCN(C(=O)COC(=O)/C=C/c3ccccc3)CC2)c(C)c1,–,16µM,–,–,–
CC(C)CC1Nc2ncnc(N3CCN(c4ccccc4)CC3)c2N(Cc2ccccc2)C1=O (centres undefined),–,16µM,15µM,–,–
C[C@H]1C[C@]2(O[C@@H]2C)C(=O)O[C@@H]2CCN(C)C/C=C(/COC(=O)[C@]1(C)O)C2=O,·,–,–,·,·
Cc1ccc(F)c(NC(=O)/C(C#N)=C(\O)c2ccc(C(C)(C)C)cc2)c1,?,–,?,–,–
CC1CCc2cc(F)ccc2N1C(=O)CSc1nnc2c3ccccc3n(C)c2n1 (centres undefined),–,18.4µM,20.6µM,–,–
